Bioassay records deposited in PubChem BioAssay by National Center for Advancing Translational Sciences (NCATS).
Hits are enriched below; roughly 3.3% of the tested compounds scored in any of these assays.
LmPK inhibitor: LmPK (Leishmania mexicana) enzyme inhibition; Q27686; purified LmPK, Kinase-Glo ATP luminescence, 1 h; Potency, µM (highest dose often 57.5 µM), without a hit: top-dose activity change, negative = inhibition, usual class: inhibitors; 290,000 tested, 0.37% active
Target sequence (Q27686 whole entry, looked up): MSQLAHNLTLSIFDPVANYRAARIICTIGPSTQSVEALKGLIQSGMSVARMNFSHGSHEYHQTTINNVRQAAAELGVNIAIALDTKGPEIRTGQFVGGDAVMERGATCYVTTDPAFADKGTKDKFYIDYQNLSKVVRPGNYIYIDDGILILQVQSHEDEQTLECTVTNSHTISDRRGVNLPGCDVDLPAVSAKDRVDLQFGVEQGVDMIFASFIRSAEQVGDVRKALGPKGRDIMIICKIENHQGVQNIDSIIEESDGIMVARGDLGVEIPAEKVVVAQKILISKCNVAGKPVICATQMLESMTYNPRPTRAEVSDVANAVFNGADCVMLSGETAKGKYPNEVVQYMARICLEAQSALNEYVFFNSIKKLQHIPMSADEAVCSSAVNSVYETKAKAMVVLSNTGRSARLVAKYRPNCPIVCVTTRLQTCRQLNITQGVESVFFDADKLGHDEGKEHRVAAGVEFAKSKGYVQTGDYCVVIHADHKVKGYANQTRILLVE
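ATP generated from ADP (0.1 mM) and PEP (0.5 mM) by 0.1 nM LmPK over 1 h at room temperature (pH 7.2 imidazole buffer) was detected by coupled luciferase luminescence. Values were normalized to uninhibited and no-enzyme wells.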
Tb PYK inh: inhibitors of Trypanosoma brucei pyruvate kinase. AID 624173. TbPYK enzyme, Kinase-Glo Plus ATP luminescence, 45 min. Potency, µM (doses to about 76.8 µM), inactives show at the highest dose activity, negative = inhibition, most hits filed as inhibitors. Q57TT1. 410,000 tested, 0.12% active; note: nearly all actives have a fitted effect of over 50% in size
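Enzyme and substrate buffer are dispensed first and compound is pin-transferred. ADP at 130 uM final then starts the reaction, which runs 45 min at room temperature. Detection reagent is added for 10 min before luminescence is imaged.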
RE007 growth inh: less growth of the S. pombe RE007 Vpr strain | S. pombe RE007 Vpr strain, BacTiter-Glo ATP luminescence, 24 h | Potency, µM (series often up to 92.2 µM), inactives show at the highest dose activity change, negative = less growth, most hits filed as inhibitors | 360,000 tested, 0.21% active | AID 651644; active = well fitted falling curve with a large enough effect; inconclusive = small, poorly fitted or top-dose-only effect; inactive = no such curve, though single readings can be large or run the other way; note: nearly all actives have a fitted effect of over 50% in size
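Fission yeast RE007 carrying one integrated HIV-1 vpr copy, seeded at OD 0.01 in PMG+AL medium with 23 nL pinned compound. Grown 24 h at 30 degrees; viability read by BacTiter-Glo luminescence after 5 min.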
FBPA Giardia inh: blocks Giardia fructose-bisphosphate aldolase activity; purified Giardia FBPA; AID 2451; 290,000 tested, 0.71% active; Potency, µM (highest dose often 59.6 µM), without a hit: top-dose activity, negative = inhibition, usual class: inhibitors; A8B2U2; note: nearly all actives have a fitted effect of over 55% in size
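40 nM FBPA preincubated 10 min at RT with compound (up to 57.5 uM final), then substrate plus GAPDH/TPI/NAD/arsenate coupling and diaphorase/resazurin added. Fluorescence read after 20 min at RT, 525/598 nm.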
Sm TGR block: S. mansoni TGR enzyme inhibition; purified TGR, DTNB reduction, TNB absorbance 405 nm; Potency, µM (top dose mostly 114 µM), for inactives: at the highest dose activity change, negative = inhibition, usual class: inhibitors; 360,000 tested, 3% active; Q962Y6; note: nearly all actives have a fitted effect of over 60% in size
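TGR 20 nM + NADPH 100 uM (dispensed conc.), cpd preinc 15 min RT; start with NADPH (500 uM addition) then DTNB (15 mM addition). Kinetic TNB absorbance, 405 nm filter. Four-parameter Hill fit across titration.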
* marks the source's active call; other numbers are inactive results; [ ] = remark or other dose. Unless noted, calls come from the whole dose curve; as a rule, active = well fitted curve in the direction sought with a large enough effect; inconclusive = small, poorly fitted or top-dose-only effect, or another doubt; inactive = no such curve, though single readings can be large; an effect the other way counts as inactive or inconclusive. % is set by controls: 0 for no effect and ±100 for the full control effect; potency is the fitted concentration of half-maximal effect.

Screening Cc1nc([N+](=O)[O-])c(Br)n1Cc1ccccc1 returned LmPK inhibitor 4%, Tb PYK inh -6%, RE007 growth inh 11%, FBPA Giardia inh 5% and Sm TGR block 2.5µM*.
COc1cc2c(cc1OC)C1O[C@](CCCCN3C(=O)c4ccccc4C3=O)(C2)OC2=C1C(=O)OC1(CCCCC1)C2 was read as LmPK inhibitor -8%[11.5 µM], FBPA Giardia inh -11%[12.9 µM] and Sm TGR block 4.5µM*.
Cc1ccc(CNc2ccc(O)cc2)cc1 was read as LmPK inhibitor -10%, Tb PYK inh -28%, RE007 growth inh -8%, FBPA Giardia inh 3.5µM* and Sm TGR block 11µM*.
For Cc1ccc(S(=O)(=O)C(CNC(=O)c2ccc(C(F)(F)F)cc2)c2ccco2)cc1 (stereo unspecified) the results were Tb PYK inh -3% and Sm TGR block inconclusive.
COc1ccc(/C=C2\SC(=Nc3ccccc3)NC2=O)cc1 was read as LmPK inhibitor -3%, FBPA Giardia inh -5% and Sm TGR block 0%.
O=C(Cn1cnc(S(=O)(=O)N2CCOCC2)c1)Nc1ccc(OC(F)(F)F)cc1 was read as LmPK inhibitor -2%, Tb PYK inh 0%, RE007 growth inh -9% and Sm TGR block 4%.
For O=c1oc2cc([N+](=O)[O-])ccc2nc1/C=C(\O)c1cccc(Br)c1 the results were LmPK inhibitor 3%, Tb PYK inh -4%, RE007 growth inh 14%, FBPA Giardia inh inconclusive and Sm TGR block -28%.
Cc1ccc2cc(C3C(C#N)=C(N)Oc4c3ccc3cccnc43)c(=O)[nH]c2c1 (stereo unspecified) was read as LmPK inhibitor 2%, Tb PYK inh 50%, RE007 growth inh -20%, FBPA Giardia inh inconclusive and Sm TGR block 11µM*.
O=c1c(CCc2ccccc2)nc2cncnc2n1Cc1ccc(F)cc1 was read as FBPA Giardia inh 3%.
`O=[N+]([O-])c1cc(CS(=O)(=O)Oc2ccc(Cl)cc2)c(O)c([N+](=O)[O-])c1` gave Tb PYK inh 2% and RE007 growth inh -13%.
`CC1OC(Oc2c(-c3cc(O)c(O)c(O)c3)oc3cc(O)cc(O)c3c2=O)C(O)C(O)C1O` (stereo unspecified) gave LmPK inhibitor 9%, Tb PYK inh -24%, RE007 growth inh -2%, FBPA Giardia inh 10µM* and Sm TGR block 0%.
`Cc1cc(C)n2nc(-c3ccsc3-n3c(C)ccc3C)cc2n1` gave LmPK inhibitor -3%, Tb PYK inh -9%, RE007 growth inh -14%, FBPA Giardia inh -13% and Sm TGR block 3.5µM*.
For Clc1ccc2[nH]c3c(c2c1)CCc1cn[nH]c1-3 the results were LmPK inhibitor 2%, Tb PYK inh -5%, RE007 growth inh 35µM*, FBPA Giardia inh 0% and Sm TGR block -34%.
For N/C(=N\OC(=O)c1ccc(Cl)c(Cl)c1)c1cccnc1 the results were LmPK inhibitor -8%, Tb PYK inh 6%, RE007 growth inh -4%, FBPA Giardia inh 3% and Sm TGR block -3%.
For COc1cc(C2NC(=S)NC3=C2CCc2ccccc23)cc(OC)c1OC (stereo unspecified) the results were LmPK inhibitor 3%, Tb PYK inh -16%, RE007 growth inh -4%, FBPA Giardia inh -6% and Sm TGR block 4%.
For C/C=C\C=C\C(=O)Nc1cccc(C2=NOC3(C2)C[C@@H](C(N)=O)N(C(=O)C(c2ccccc2)c2ccccc2)C3)c1 (stereo partly specified) the results were LmPK inhibitor 5%, Tb PYK inh -8%, RE007 growth inh -5%, FBPA Giardia inh -18% and Sm TGR block 1.8µM*.
`COCCN(Cc1ccco1)C(=O)c1cc2c(=O)[nH]c3ccc(C)cc3c2s1` gave Tb PYK inh -7% and Sm TGR block -19%.
Screening Cc1ccccc1N=Nc1c(O)n(C)c2ccccc12 returned LmPK inhibitor -5%, Tb PYK inh -17%, RE007 growth inh -7%, FBPA Giardia inh -17% and Sm TGR block 35µM*.
Screening COc1cc(NS(=O)(=O)c2ccc(NC(=S)NC(=O)c3cccs3)cc2)nc(OC)n1 returned LmPK inhibitor 11%, Tb PYK inh -9%, RE007 growth inh inconclusive, FBPA Giardia inh 1% and Sm TGR block 22µM*.
`Clc1ccccc1C1=CC(c2ccco2)n2ncnc2N1` (stereo unspecified) gave LmPK inhibitor 1%, Tb PYK inh -19%, RE007 growth inh 21%, FBPA Giardia inh -2% and Sm TGR block 13µM*.
Screening COC(=O)c1cc(CSc2nnc(NC3CCCCC3)s2)oc1C returned LmPK inhibitor 2%, Tb PYK inh -22%, RE007 growth inh -17%, FBPA Giardia inh -13% and Sm TGR block 45µM*.
For CCn1cc(C(=O)NCCCN2CC(C)CC(C)C2)c(=O)c2cc(S(=O)(=O)N(C)C3CCCCC3)ccc21 (stereo unspecified) the results were LmPK inhibitor -3%, Tb PYK inh 0%, RE007 growth inh 2%, FBPA Giardia inh 25% and Sm TGR block -16%.
Screening COc1ccc(C2c3c(oc4ccccc4c3=O)C(=O)N2CC2CCCO2)cc1 (stereo unspecified) returned LmPK inhibitor 9%, Tb PYK inh 0%, RE007 growth inh 13%, FBPA Giardia inh 0% and Sm TGR block 4%[11.4 µM].
Screening Cc1oc(-c2ccc(Cl)cc2)nc1CS(=O)CC(=O)NC(C)c1ccccc1 (stereo unspecified) returned LmPK inhibitor -4%, Tb PYK inh 5%, RE007 growth inh -1% and Sm TGR block 8.9µM*.
Screening Cc1nc([N+](=O)[O-])c(Sc2nc3ccc([N+](=O)[O-])cc3[nH]2)n1Cc1ccccc1 returned LmPK inhibitor 3%, Tb PYK inh 2%, RE007 growth inh -12%, FBPA Giardia inh 0% and Sm TGR block 14µM*.
`Cc1nc(NCc2ccco2)c(C#N)c2c1COC(C)(C)C2` gave LmPK inhibitor 2%, Tb PYK inh 0%, RE007 growth inh -19%, FBPA Giardia inh -1% and Sm TGR block -32%.
O=C(C1=C[C@H](c2csc3ccccc23)C[C@H](OCCCCO)O1)N1CCN(Cc2ccccc2)CC1 was read as LmPK inhibitor 9%, Tb PYK inh -3%, RE007 growth inh -12%, FBPA Giardia inh inconclusive and Sm TGR block 18µM*.
Screening O=C(Nc1c(F)cc(F)cc1Br)c1ccco1 returned LmPK inhibitor 1%, Tb PYK inh -3%, RE007 growth inh -1%, FBPA Giardia inh -8% and Sm TGR block 45µM*.
FC(F)Sc1nnc(-c2cccs2)n1-c1ccccc1 was read as LmPK inhibitor 1%, Tb PYK inh -1%, RE007 growth inh 18%, FBPA Giardia inh 2% and Sm TGR block 8%.
